# Rows were chosen to be rich in hits. Some 9% of all compounds tested hit in one or more screens of this group.
# BAZ2B inh – inhibitors of human BAZ2B bromodomain. AlphaScreen BAZ2B-H3K14Ac peptide displacement. Potency, µM (series often up to 114 µM), most hits filed as inhibitors. 4.4% of 360,000 active. AID 504333; also: nearly all actives have a fitted effect of over 60% in size
#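 Complex of BAZ2B and biotin-H3K14Ac (50 nM apiece) forms over 30 min at RT, then faces library compounds up to 110 uM for another 30 min; AlphaScreen beads added, 20 min dark incubation, luminescence read.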
# JMJD2A Tudor inh – blocks the human JMJD2A Tudor domain | O75164 | AlphaScreen JMJD2A-Tudor / H3K4me3 peptide binding | Potency, µM (titrated, usually from 114 µM), usual class: inhibitors | 4.4% of 390,000 active | AID 504339; also: nearly all actives have a fitted effect of over 50% in size
# HP1b binding inh – blocks HP1-beta chromodomain binding to methylated histone tails; P83916; AlphaScreen HP1-beta / biotin-H3K9me3 peptide binding; Potency, µM (doses to about 114 µM), usual class: inhibitors; 0.56% of 390,000 active; also: nearly all actives have a fitted effect of over 70% in size
# Target sequence (P83916 whole entry, looked up): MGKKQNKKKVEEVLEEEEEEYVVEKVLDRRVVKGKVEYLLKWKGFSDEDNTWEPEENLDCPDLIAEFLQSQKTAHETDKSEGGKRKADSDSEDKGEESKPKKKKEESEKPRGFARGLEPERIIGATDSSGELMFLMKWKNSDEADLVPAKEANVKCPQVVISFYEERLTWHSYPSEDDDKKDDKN
#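 AlphaScreen: HP1-beta (50 nM) preformed 30 min with biotin-H3(1-18)K9me3 peptide (50 nM) in PBS pH 7.4, 0.01% Tween-20. Compound added for 30 min at RT, then streptavidin donor/nickel chelate acceptor beads (10 ug/mL) for 30 min.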
# PLK1 PBD inh – PLK1 (human) polo-box domain binding inhibition; P53350; Potency, µM, hits mostly inhibitors; Plk1 PBD binding of FITC phosphopeptide, fluorescence polarization; 2.8% of 360,000 active; also: series mostly up to about 57 µM; nearly all actives have a fitted effect of over 65% in size
# ALOX12 inh – inhibitors of human 12S-lipoxygenase ALOX12; purified 12hLO, xylenol orange hydroperoxide absorbance; Potency, µM (doses to about 108 µM), actives largely listed as inhibitors; 1.1% of 580,000 active; AID 1671190
#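 Purified human 12hLO at 150 nM in 25 mM Hepes, 0.01% Triton X-100, pH 7.0, preincubated 15 min at room temperature with compound. Reaction started with 40 uM arachidonic acid, 30 min at room temperature. Hydroperoxide measured by Fe-xylenol orange, 573/405 nm absorbance ratio.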
# G9a inh – inhibitors of human histone lysine methyltransferase G9a; Q96KQ7; G9a H3K9 monomethylation, AlphaScreen, 2 h; Potency, µM (highest dose often 102 µM), usual class: inhibitors; 8.8% of 350,000 active; also: nearly all actives have a fitted effect of over 75% in size
# Target sequence (Q96KQ7 913-1193 limits assumed): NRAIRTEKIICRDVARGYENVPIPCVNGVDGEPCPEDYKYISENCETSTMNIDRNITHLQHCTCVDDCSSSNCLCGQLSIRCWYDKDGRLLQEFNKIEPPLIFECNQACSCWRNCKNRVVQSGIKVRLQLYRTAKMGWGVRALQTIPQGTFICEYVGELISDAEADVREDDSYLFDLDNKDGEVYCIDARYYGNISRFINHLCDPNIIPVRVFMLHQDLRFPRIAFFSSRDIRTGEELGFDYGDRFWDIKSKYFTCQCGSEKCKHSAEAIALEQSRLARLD
#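 Methyltransferase reactions run at room temperature for 2 h (20 nM enzyme, 500 nM biotin-H3K9 peptide, 20 uM SAM) after a 15 min compound preincubation; product detected by AlphaScreen beads and anti-H3K9me1 antibody.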
# Numbers stand for hits; - = inactive; ? = inconclusive; . = no result shown; ! = repeats disagree; [ ] = another dose, or the depositor's remark. Calls follow the shape of the dose curve; as a rule, active = well fitted curve in the direction sought with a large enough effect; inconclusive = small, poorly fitted or top-dose-only effect, or another doubt; inactive = no such curve, though single readings can be large; an effect the other way counts as inactive or inconclusive.
SMILES,BAZ2B inh,JMJD2A Tudor inh,HP1b binding inh,PLK1 PBD inh,ALOX12 inh,G9a inh
NS(=O)(=O)c1ccc(NC(=O)CSc2cn[nH]n2)cc1,-,-,-,-,-,45µM
CCc1ccc(NCCC(=O)c2ccc(Cl)cc2)cc1,?,-,-,-,-,-[0.0925 µM]
Cc1ccc(-c2cc(C(=O)N3CCN(c4ncccn4)CC3)c3cc(Br)ccc3n2)o1,?,35µM,?,6.7µM,?,?
Cc1ccc2ccc(C(Nc3cccc(C(F)(F)F)c3)c3cccnc3)c(O)c2n1 (configuration not stated),-,?,-,-,?,10µM
CC(C)CN1C(=O)c2ccc(C(=O)Nc3ccccc3C(=O)O)cc2C1=O,-,22µM,-,24µM,-,?
CCc1ccc2c(c1)C(NC(C)=O)C(=O)N2CC (configuration not stated),-,-,-,-,-,?
CCCCNCCOCCSc1ccc(Cl)cc1,?,1.4µM,?,-,?,8.9µM
C[C@@H]1O[C@@H](O[C@H]2[C@H](Oc3cc(O)c4c(c3)O[C@H](c3ccc(O)cc3)CC4=O)O[C@H](CO)[C@@H](O)[C@@H]2O)[C@H](O)[C@H](O)[C@H]1O,-,-,-,-,-,45µM
Cc1ccc(CO/N=C\Cc2snc(Sc3ncc(C(F)(F)F)cc3Cl)c2C#N)cc1,35µM,?,?,-,?,11µM
CCCNC(=O)CCCCn1c(=S)[nH]c2c([nH]c3ccc(OC)cc32)c1=O,-,?,?,21µM,-,-
CNC(=S)N/N=C/c1cc(Br)cc(Br)c1O,3.2µM,32µM,?,-,?,-
Cc1c2c(=O)n(-c3nc4ccccc4s3)nc-2cc(O)n1Cc1ccccc1,40µM,-,-,-,.,.
O=C1[C@H]2CN(Cc3ccc(F)c(Cl)c3)C[C@H]2C(=O)N1Cc1ccc2c(c1)OCO2,.,.,.,.,-,.
CCN(Cc1noc(C2CCC2)n1)C(=O)c1cc(S(N)(=O)=O)ccc1F,.,.,.,.,-,.
O=C(CN(Cc1ccc(Cl)c(Cl)c1)S(=O)(=O)c1ccccc1)N/N=C\c1ccc2c(c1)OCO2,-,-,-,-,.,-
O=[N+]([O-])c1ccc(-c2nnc3cccc(Cl)n23)cc1,?,56µM,-,-,-,35µM
Cc1ccc(N2CCN(C(=O)c3cc(C(F)(F)F)nn3C)CC2=O)cc1,.,.,.,.,-,.
Cc1ccc(OCC(=O)n2nc(C)cc2C)c(C)c1,-,-,-,-,-,-
Cc1ccccc1NC(=O)Cn1cnc2c(oc3nc4c(cc32)CCCC4)c1=O,?,-,-,-,-,?
CSc1cccc(N2CC(C(=O)N(CC(C)C)c3c(N)n(Cc4ccccc4)c(=O)[nH]c3=O)CC2=O)c1 (configuration not stated),?,-,-,-,?,40µM
COc1cc(CCN(C(C)=O)C2C(=O)Nc3ccccc3N=C2c2ccc3c(c2)OCO3)cc(OC)c1 (configuration not stated),.,.,.,-,2µM,.
O=C(O)Cc1ccc(F)cc1Cl,.,.,.,.,-,.
CCOC(=O)c1ccc(NCc2ccncc2)cc1,.,-,-,-,-,.
CC(C)c1ccc(CC(=O)N2CCC2(C)C(=O)NS(=O)(=O)c2ccc(Cl)s2)cc1 (configuration not stated),.,.,.,-,-,.
O=C(COC(=O)CCc1nc2ccccc2c(=O)[nH]1)NCc1ccc(F)cc1,-,-,-,-,-,-[12.7 µM]
SMILES,BAZ2B inh,JMJD2A Tudor inh,HP1b binding inh,PLK1 PBD inh,ALOX12 inh,G9a inh
CN1Cc2ncnc(NCC3CCCCC3)c2CN(c2ccccc2)C1=O,.,.,.,.,-,.
CCCNC(=O)CS(=O)Cc1cccc2ccccc12 (configuration not stated),.,.,.,.,-,.
O=C(Nc1ccc2nc3ccccc3nc2c1)c1ccc(Br)cc1,-,-,-,-,-,8.9µM
CCN(CC)c1ccc(-c2nnc(SCC(=O)Nc3ccccc3C#N)n2-c2ccccc2)cc1,-,-,-,-,-,10µM
CN(C)c1ccc(/C=N/NC(=O)CCc2c[nH]c3ccccc23)cc1,-,-,-,-,-,-
O=C1[C@H]2[C@H]3[C@H](O)[C@H](O)C/C(=N\OC[C@@H](O)COCc4ccco4)[C@@H]3CC[C@H]2C(=O)N1c1ccc(F)cc1F,-,.,.,.,.,50.1µM
O=C(NCCNCc1ccccc1)c1ccco1,.,25µM,-,?,28µM,.
CC1(C)C2CCC1(C)C(NCC(O)COc1ccc(C#N)cc1)C2 (configuration not stated),25.1µM,12.6µM,-,-,-,?
COCCCNC(=O)C(=O)NCCCOC(C)C,-,5.6µM,-,-,-,-
CCN(c1ccccc1)S(=O)(=O)c1ccc(C(=O)N(CCCN(C)C)c2nc3c(C)cccc3s2)cc1,28µM,45µM,-,-,?,.
COc1cc(/C=C2\NC(=S)N(C)C2=O)ccc1OCc1ccccc1F,-,-,-,-,-,-
CCOC(=O)CSc1nnc(NC(=O)c2cc([N+](=O)[O-])cc([N+](=O)[O-])c2)s1,-,?,-,-,-,25µM
CCOC(=O)c1csc(NC(=O)CSc2nnc(C3CC3)n2C)n1,-,?,-,27µM,-,-
Cn1c2ccccc2c2cc(C(=O)OCC(=O)N3CC(=O)Nc4ccccc43)sc21,-,-,-,-,-,50.1µM
O=C(CCl)N1c2ccccc2Sc2c1ccc1ccccc21,.,-,-,?,35µM,.
COc1ccc(NC(=O)Nc2ccc3c(c2)C(=O)N([C@H](C)CO)C[C@H](C)[C@@H](CN(C)Cc2ccc(Cl)c(Cl)c2)OCCCC[C@@H](C)O3)cc1,.,.,.,-,-,.
COc1cccc(/C=C2\SC(=S)N(C(Cc3ccccc3)C(=O)O)C2=O)c1 (configuration not stated),?,-,-,34µM,45µM,45µM
COCCn1c(SCC(=O)NNC(=O)Cc2ccccc2)nc2ccccc2c1=O,-,-[11.4 µM],-,-,-,-
NS(=O)(=O)c1ccc(NC(=S)Nc2ccc(S(=O)(=O)Nc3nccs3)cc2)cc1,.,.,.,-,-,.
O=C(COC(=O)c1cccc(Br)c1)NCc1ccco1,.,17.8µM,?,-,?,.
COc1ccc(N2C(=O)CN=C2Nc2nc(C)cc(C)n2)cc1OC,?,79µM,-,-,-,-
Cc1nn(CC(O)c2ccccc2)c(C)c1Br (configuration not stated),?,-,-,-,-,-
Cc1ccc(S(=O)(=O)c2nc(S(=O)(=O)c3ccc(C)cc3)c(NC(C)C)s2)cc1,-,-,-,.,-,-
O=C(CSc1nccc(=O)[nH]1)c1ccccc1Br,-,-,-,-,-,7.9µM
C=Cc1ccc(Cn2c(C(=O)O)c(CNC3CCCCC3)c3ccc(OC)cc32)cc1,?,-,-,.,?,-
SMILES,BAZ2B inh,JMJD2A Tudor inh,HP1b binding inh,PLK1 PBD inh,ALOX12 inh,G9a inh
CC(C)CN1C(=O)CO[C@H](c2ccc(NS(=O)(=O)CC(C)C)cc2)[C@H]1CO,.,.,.,.,-,.
CS(=O)(=O)c1ccc2nc(NC(=O)CCNC(=O)c3ccc([N+](=O)[O-])cc3)sc2c1,-,-,-,-,-,39.8µM
Cc1ccc(/C=N/NS(=O)(=O)c2ccccc2)o1,-,-,-,-,-,-
C#CCOCCOCCOCCNc1nc(N2CCOCC2)nc(N2CCN(C(=O)[C@H](Cc3ccc(O)cc3)n3cc([C@@H](N)C(C)CC)nn3)CC2)n1 (some centres not stated),-,?,-,?,-,?
CCCNC(=O)CCc1ccnc(N2CCOCC2)c1,.,.,.,.,-,.
Cc1ccc(CN(C(=O)c2ccco2)C(C(=O)NC2CCCC2)c2ccc(N3CCOCC3)cc2)cc1 (configuration not stated),-,-,-,-,-,28µM
CN(C(=O)Nc1cccc(OC(F)F)c1)C1CCCCC1,.,.,.,.,-,.
CCNC(=S)NCc1ccc(OC)c(OC)c1,-,-,-,-,-,-[12.7 µM]

# Compound activity deposited in PubChem by National Center for Advancing Translational Sciences (NCATS).
